The campaign covered roughly 5,500 compounds. About 2,000 (36%) were called active. About 18% were inconclusive and are not listed. Rule as the data show it: active = normalized growth mostly below about 0.91 (no sharp cut-off); inconclusive = no clear call, values can overlap the other calls; inactive = mostly above about 0.92. The list shows a part of the results.
Test: chemical genetic growth profiling, strain panel (AID 1159580);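 also: tested at 20 µM; growth read once vehicle control cultures reached saturation at 30 °C; 1 = growth at the plate median or of vehicle wells; lower values mean less growth of the strain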
Details: S. cerevisiae deletion strains, growth OD

Measured: normalized growth

CC1(C)C2CCC1(C)C(O)C2 (stereo not drawn)
inactive: locus YHR030C, strain SLT2, hits give low values 0.98 | locus YHR079C, strain IRE1, hits give low values 0.981 | locus YJL095W, strain BCK1, hits give low values 0.999 | locus YJR066W, strain TOR1, hits give low values 0.923 | locus YLR113W, strain HOG1, hits give low values 0.991 | locus YNL183C, strain NPR1, hits give low values 0.947 | locus YOR231W, strain MKK1, hits give low values 0.992 | locus YPL256C, strain CLN2, hits give low values 0.993

Source: PubChem BioAssay AID1159580 (chemical genetic matrix, 2015)
